Several values for one entry are separate records, joined by “and”; a condition that tells them apart may be missing. Equal values may be shown once. Records with an inconclusive call do not appear. Activity calls are given as the source filed them. Unless noted, calls follow the shape of the dose curve; as a rule, active = well fitted curve in the direction sought with a large enough effect; inconclusive = small, poorly fitted or top-dose-only effect, or another doubt; inactive = no such curve, though single readings can be large; an effect the other way counts as inactive or inconclusive.
Key:
[1] = Cellular Toxicity (caspase-3) HepG2 (AID 654);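 also: cells exposed to compound for 16 hours before reading; 0% = DMSO alone and 100% = caspase signal from 100 µM tamoxifen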
In short: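 Caspase 3/7 activation is measured as a luminescence increase (aminoluciferin substrate) after 16 h compound exposure of human hepatocarcinoma HepG2 cells. AC50 values are Hill fits, scaled between DMSO baseline and 100 uM tamoxifen stimulation.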

[2] = Cellular Toxicity (caspase-3) SK-N-SH (AID 661); also: potency is read from the fitted curve at half-maximal effect;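 as to caspase-3 activation: 0% = DMSO basal and 100% = 10 µM staurosporine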
In short: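 Caspase 3/7 activation was read by luminogenic substrate cleavage after 16 hour treatment of SK-N-SH cells. Signal was scaled between DMSO and 10 uM staurosporine, and concentration-response data were fitted with the Hill equation for AC50.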

[3] = Cellular Toxicity (caspase-3) Hek293 (AID 664); settings: HEK293 caspase-3 activation, DMSO = 0%, 100 µM tamoxifen = 100%; at 92.2 µM (top of the series);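 also: cells exposed to compound for 16 h at 37 °C before readout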
In short: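 Concentration-response qHTS: caspase 3/7 activation measured by luminescent aminoluciferin substrate cleavage after 16 h compound exposure of Hek 293 cells. AC50 from Hill equation, with DMSO as basal and 100 uM tamoxifen as 100%.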

[4] = Cellular Toxicity (caspase-3) N2a (AID 665);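 also: compound exposure lasted 16 h at 37 °C before readout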
In short: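 Caspase-3/7 activation measured as luminescence from Caspase-Glo reagent (1 h, room temperature) after 16 h compound exposure of mouse N2a cells. AC50 values from Hill-equation concentration-response, scaled between DMSO and 10 uM staurosporine.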

[5] = Cellular Toxicity (caspase-3) NIH 3T3 (AID 666);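 also: caspase signal read after 16 h compound exposure; 0% = DMSO basal and 100% = 100 µM tamoxifen stimulation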
In short: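 Caspase-Glo 3/7 luminescence reported caspase activation in 1000 NIH 3T3 cells/well after 16 h compound exposure at 37 C. DMSO set basal and 100 uM tamoxifen set 100% stimulation; concentration-response modeled with the Hill equation for AC50.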

[6] = Cellular Toxicity (caspase-3) Renal Proximal Tubule (AID 667);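 also: cells exposed to compound for 16 hours at 37 °C before detection; 0% = DMSO basal and 100% = 10 µM staurosporine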
In short: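 Caspase 3/7 activation measured by luminescent aminoluciferin release in primary rat proximal tubule cells after 16 hr compound exposure at 37 °C. AC50 from Hill-fitted concentration-response, scaled between DMSO and 10 uM staurosporine.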

[7] = MultiTox-Fluor Cytotoxicity Assay - LYMP1-003 - Dead Cells (AID 961);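 also: 0% = DMSO and 100% = tetraoctylammonium bromide; nearly all actives have a fitted effect of over 70% in size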
In short: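 Acute toxicity is scored as increased dead-cell protease activity in human lymphoblastoid LYMP1-003 cells after 16 h compound exposure in complete culture medium. Activity is normalized to DMSO basal and 15 uM tetraoctylammonium bromide as full response.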

[8] = Cell Viability - LYMP2-003 (AID 965);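 also: cells exposed to compounds for 24 h before reading; nearly all actives have a fitted effect of over 50% in size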; also: potency is read from the fitted curve at half-maximal effect
In short: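 CellTiter-Glo luminescence quantified ATP loss after 24 h compound treatment of LYMP2-003 lymphoblastoid cells at 37 C. Titration series were fitted with the standard Hill equation to give AC50.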

[9] = Cell Viability - LYMP2-009 (AID 968); also: nearly all actives have a fitted effect of over 55% in size; also: potency is read from the fitted curve at half-maximal effect
[10] = Cell Viability - LYMP2-013 (AID 970); also: nearly all actives have a fitted effect of over 55% in size; also: potency is read from the fitted curve at half-maximal effect
In short: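 qHTS cytotoxicity: ATP-dependent luminescence (CellTiter-Glo, 30 min room temperature) read after 24 h compound exposure at 37 C of 2500 LYMP2-013 lymphoblastoid cells per well. Concentration-response fitted with Hill equation to give AC50.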

[11] = Cell Viability - LYMP2-025 (AID 976); also: potency is read from the fitted curve at half-maximal effect
In short: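 Cytotoxicity read as loss of intracellular ATP (luciferase luminescence) after 24 h compound treatment at 37 C. Uses LYMP2-025 lymphoblastoid cells in 1536-well format; Hill-equation modelling gives AC50; tetraoctylammonium bromide as positive control.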

[12] = Cell Viability - LYMP2-006 (AID 978); also: nearly all actives have a fitted effect of over 60% in size; also: potency is read from the fitted curve at half-maximal effect
In short: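 Potency values are Hill-fit AC50s for decreases in intracellular ATP (CellTiter-Glo luminescence). LYMP2-006 lymphoblastoid cells, 2500 per well, were exposed to compound in complete culture medium for 24 hr at 37 C.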

[13] = Cell Viability - LYMP2-007 (AID 979);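 also: cells exposed to compound for 24 h before reading; nearly all actives have a fitted effect of over 60% in size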; also: potency is read from the fitted curve at half-maximal effect
In short: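 AC50 values come from Hill-equation fits of luminescent intracellular ATP (CellTiter-Glo, 30 min, room temperature) following 24 h compound exposure at 37 C. Cells: LYMP2-007 lymphoblastoid line, 2500 per well, in complete culture medium.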

[14] = Cell Viability - LYMP2-008 (AID 980); also: nearly all actives have a fitted effect of over 60% in size; also: potency is read from the fitted curve at half-maximal effect
In short: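 Cytotoxicity determined from ATP-dependent luciferase luminescence (CellTiter-Glo) following 24 h compound exposure of human lymphoblastoid LYMP2-008 cells at 37 C. Concentration-response data fitted to the Hill equation to give AC50.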

[15] = Cell Viability - LYMP1-002 - Assay at 24 hr (AID 993); also: % is scaled to controls: 0 for no effect and ±100 for the full control effect
In short: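 qHTS cytotoxicity at 24 h: CellTiter-Glo ATP luminescence in lymphoblastoid line LYMP1-002 incubated with compound at 37 °C. Concentration-response modeled with the Hill equation for AC50; tetraoctylammonium bromide served as positive control.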

[16] = qHTS Assay for Identification of Small Molecule Inducers of Hypoxia Response (AID 2120; active = well fitted curve in the direction sought with a large enough effect in the signal ratio, with a control signal flat, not every such curve was filed as active; the % refers to the signal ratio; also: potency is read from the fitted curve at half-maximal effect; as to activation: 0% is about no effect)
In short: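 Reporter induction read as the CCF4 blue/green (460nm/530nm) emission ratio after 2.5 h dye loading at room temperature. ME-180 HRE-beta-lactamase cells received titrated compounds for 17 h at 37 degrees Celsius; AC50 values derived.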

[17] = target: Peroxisome proliferator-activated receptor alpha (Homo sapiens) (UniProt Q07869); test: qHTS assay for small molecule agonists of the peroxisome proliferator-activated receptor alpha (PPARalpha) signaling pathway (AID 651778); settings: PathHunter PPARalpha complementation, chemiluminescence, 6 h; hits give high values; also: % of control where 0% means no effect
In short: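 Cells plated at 2,000/well and held overnight at 37 C, 5% CO2, then compound added by pin tool for 6 hr; after PathHunter detection reagent and 60 min at room temperature, chemiluminescence from enzyme complementation was read.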

[18] = qHTS assay for small molecule agonists of the antioxidant response element (ARE) signaling pathway measured by Nrf2-dependant transcriptional activity - cell viability counter screen (AID 720653; active = well fitted curve in the direction sought with a large enough effect in the repeat runs; an effect the other way counts as inactive or inconclusive; also: % is scaled to controls: 0 for no effect and ±100 for the full control effect); settings: ARE-bla HepG2 viability, CellTiter-Glo ATP luminescence, 16 h; hits give low values
In short: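 ARE-bla HepG2 cells (2,000/well) rested 5 hrs at 37C/5% CO2, then exposed to compounds in DMSO for 16 hrs. Viability was read in the same wells as intracellular ATP by luminescence, 30 min at room temperature after reagent addition.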

[19] = qHTS assay for cell viability of HEK293 cells (AID 743288); settings: ATP luminescence (CellTiter-Glo), 18 h, hits give low values; also: % is scaled to controls: 0 for no effect and ±100 for the full control effect; nearly all actives have a fitted effect of over 50% in size
In short: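 Readout is luciferase-coupled ATP content (CellTiter-Glo luminescence, 30 min room temperature) as a measure of metabolically competent cells. Parental HEK293 cells were plated 5 h or more before compound addition, then treated 18 h at 37 C.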

[20] = qHTS assay for cell viability of the p53RE-bla HCT-116 cell line (AID 743292); also: nearly all actives have a fitted effect of over 55% in size; also: potency is read from the fitted curve at half-maximal effect
In short: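 After plating at 4,000 cells per well and a 5 h rest at 37 C, HCT-116 cells carrying p53RE-bla received test chemicals in DMSO. Sixteen hours later at 37 C, CellTiter-Glo was added and luminescence recorded following 30 min at room temperature.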

Sequence of Peroxisome proliferator-activated receptor alpha (Homo sapiens) (Q07869 whole entry, looked up): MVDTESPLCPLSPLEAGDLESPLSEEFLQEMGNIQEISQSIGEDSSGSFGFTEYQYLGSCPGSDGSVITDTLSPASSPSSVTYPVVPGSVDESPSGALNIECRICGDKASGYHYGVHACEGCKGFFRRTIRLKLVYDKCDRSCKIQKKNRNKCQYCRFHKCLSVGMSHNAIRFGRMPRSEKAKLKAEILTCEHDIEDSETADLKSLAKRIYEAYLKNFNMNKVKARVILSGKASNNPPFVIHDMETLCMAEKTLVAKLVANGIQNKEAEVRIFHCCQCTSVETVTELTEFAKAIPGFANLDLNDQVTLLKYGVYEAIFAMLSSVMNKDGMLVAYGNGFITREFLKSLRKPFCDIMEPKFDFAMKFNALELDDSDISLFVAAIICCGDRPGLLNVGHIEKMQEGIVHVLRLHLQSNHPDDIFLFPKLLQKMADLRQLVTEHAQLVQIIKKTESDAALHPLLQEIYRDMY

c1ccc(Nc2ccc(Nc3ccccc3)cc2)cc1
inactive: outcome [1] | Potency [2] | caspase-3 activation [3] -2.23% | outcome [4] | Potency [5] | outcome [6] | Potency [7] | Potency [8] | Potency [9] | Potency [10] | Potency [11] | Potency [12] | Potency [13] | Potency [14] | Potency [15] | Potency [16] | max response [17] -0.732% | max response [18] -13.9% | max response [19] -19.5% | Potency [20]

CCN(CC)N=O
inactive: outcome [1] | Potency [2] | caspase-3 activation [3] 1.39% | outcome [4] | Potency [5] | outcome [6] | Potency [7] | Potency [8] | Potency [9] | Potency [10] | Potency [11] | Potency [12] | Potency [13] | Potency [14] | Potency [15] | Potency [16] | max response [17] 2.1% | max response [18] 2.46% | max response [19] 1.5% | Potency [20]

CN(C)c1ccc(N=Nc2ccccc2)cc1
inactive: outcome [1] | Potency [2] | caspase-3 activation [3] -8.79% | outcome [4] | outcome [6] | Potency [7] | Potency [8] | Potency [10] | Potency [11] | Potency [12] | Potency [13] | Potency [14] | Potency [15] | Potency [16] | max response [17] -12.4% | max response [18] -5.92% | max response [19] -8.55% | Potency [20]

O=[N+]([O-])c1cccc(CCl)c1
active: Potency [9] 79.4 µM
inactive: outcome [1] | Potency [2] | caspase-3 activation [3] -1.48% | outcome [4] | outcome [6] | Potency [7] | Potency [8] | Potency [10] | Potency [11] | Potency [12] | Potency [14] | Potency [15] | Potency [16] | max response [17] 0.189% | max response [18] -3.2% | max response [19] -20.5% | Potency [20]

BrCC(Br)(Br)Br
active: Potency [2] 25.1 µM | Potency [9] 31.6 µM | Potency [10] 25.1 µM | Potency [12] 15.8 µM | Potency [13] 12.6 µM | Potency [14] 39.8 µM
inactive: outcome [1] | caspase-3 activation [3] 7.98% | outcome [4] | Potency [5] | outcome [6] | Potency [7] | Potency [8] | Potency [15] | Potency [16] | max response [17] -5.78% | Potency [20]

c1ccc2c(c1)-c1cccc3c1c-2cc1ccccc13
active: Potency [16] 44.7 µM

N#C/C=C/C#N
inactive: outcome [1] | Potency [2] | caspase-3 activation [3] -2.32% | outcome [4] | Potency [5] | outcome [6] | Potency [7] | Potency [15] | Potency [16] | max response [17] -6.4% | max response [18] -28.1% | Potency [20]
active: Potency [8] 20 µM | Potency [9] 31.6 µM | Potency [10] 39.8 µM | Potency [11] 50.1 µM | Potency [12] 25.1 µM | Potency [13] 39.8 µM | Potency [14] 39.8 µM

Oc1cc(Cl)c(Cl)c(Cl)c1
inactive: outcome [1] | Potency [2] | caspase-3 activation [3] 11.5% | outcome [4] | Potency [5] | outcome [6] | Potency [7] | Potency [15] | Potency [16] | max response [17] -3.78% | max response [18] -10.7% | max response [19] -15.1% | Potency [20]

[C-]1=CC=CC1.[C-]1=CC=CC1.[Cl-].[Cl-].[Ti+4]
inactive: outcome [1] | Potency [2] | caspase-3 activation [3] 3.8% | outcome [4] | Potency [5] | outcome [6] | Potency [7] | Potency [16] | max response [17] 0.688% | max response [18] -7.58% | max response [19] -17.8% | Potency [20]

c1ccc2c(c1)ccc1cc3c(ccc4ccccc43)cc12
active: Potency [16] 44.7 µM

Nc1ccc(-c2ccc(N)c(Cl)c2)cc1Cl
inactive: outcome [1] | Potency [2] | caspase-3 activation [3] 4.67% | outcome [4] | Potency [5] | outcome [6] | Potency [8] | Potency [9] | Potency [10] | Potency [11] | Potency [12] | Potency [13] | Potency [14] | Potency [15] | Potency [16] | max response [17] -4.73% and -2.04% | max response [18] -14% and -8.08% | max response [19] -8.22% and -17.1% | Potency [20]

Oc1cc(Cl)c(Cl)c(Cl)c1Cl
inactive: outcome [1] | Potency [2] | caspase-3 activation [3] 8.07% | outcome [4] | Potency [5] | outcome [6] | Potency [7] | Potency [8] | Potency [11] | Potency [12] | Potency [13] | Potency [14] | Potency [15] | Potency [16] | max response [17] 0.278% | max response [19] -11.3% | Potency [20]

Clc1ccc(C(c2ccccc2Cl)C(Cl)(Cl)Cl)cc1 (stereo not drawn)
active: Potency [20] 50.1 µM
inactive: outcome [1] | Potency [2] | outcome [4] | Potency [5] | outcome [6] | Potency [7] | Potency [8] | Potency [9] | Potency [10] | Potency [11] | Potency [12] | Potency [13] | Potency [14] | Potency [15] | Potency [16] | max response [17] 3.12% | max response [18] -11.9% and 2.81%

— PubChem BioAssay (NCATS)
